Assay outcomes (PubChem BioAssay)
Compounds with a hit are over-represented: about 17% of the library has one in this group of screens.
TDP1 cell noCPT = qHTS for Inhibitors of human tyrosyl-DNA phosphodiesterase 1 (TDP1): qHTS in cells in absence of CPT. AID 686978, 2013. DT40 Tdp1-/- hTDP1 cells, no CPT, ATP luminescence, 48 h. actives 15% (n = 420,000). Potency, µM (series often up to 46.2 µM), inactives show at the top dose activity change, negative = growth inhibition, usual class: inhibitors; also: % is scaled to controls: 0 for no effect and ±100 for the full control effect; nearly all actives have a fitted effect of over 55% in size
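Chicken DT40 Tdp1-/- cells stably complemented with human TDP1 were seeded at 400 cells/well with DMSO in place of 20 nM camptothecin. After compound pinning, cells grew at least 48 hr at 37 °C; viability read by CellTiter-Glo luminescence.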
TGFb SMAD3 inh = inhibitors of TGF-b signaling. HepG2 CAGA-GFP TGF-b/SMAD3 reporter, GFP fluorescence, 18 h; TGF-beta stimulated, 500 pg/mL final. Potency, µM (doses to about 46.1 µM), for inactives: at the highest dose activity, negative = inhibition, usual class: inhibitors. actives 1.2% (n = 410,000); also: % is scaled to controls: 0 for no effect and ±100 for the full control effect; nearly all actives have a fitted effect of over 65% in size
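Smad-responsive CAGA-GFP expression was quantified in HEPG2 cells exposed to compounds and 500 pg/mL final TGF-beta for 18 h at 37 degrees C; unstimulated wells defined full inhibition.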
TDP1 cell CPT = growth inhibition of DT40 Tdp1-/-;hTDP1 cells with camptothecin (screen for TDP1 inhibitors); chicken DT40 Tdp1-/-;hTDP1 cells + 20 nM CPT, ATP luminescence, 48 h; Potency, µM (series often up to 46.2 µM), without a hit: at the top dose activity change, negative = growth inhibition, usual class: inhibitors; actives 12% (n = 420,000); AID 686979; also: % is scaled to controls: 0 for no effect and ±100 for the full control effect; nearly all actives have a fitted effect of over 55% in size
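Chicken DT40 Tdp1-/- cells complemented with human TDP1, 400 cells/well, exposed to compounds plus 20 nM camptothecin for at least 48 h at 37 C; viability read as ATP content by CellTiter-Glo luminescence.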
HepG2 viability = HepG2 cytotoxicity, counter-screen for TGF-b inhibitors | HepG2 CAGA-GFP viability, ATP luminescence, 18 h | Potency, µM (highest dose often 46.1 µM), without a hit: top-dose activity change, negative = cytotoxicity, usual class: cytotoxic | actives 0.76% (n = 410,000) | AID 588856
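CellTiter-Glo luminescence gave cytotoxicity after 18 hours at 37 degrees C. The cells were HepG2 CAGA-GFP in 1% FBS DMEM, stimulated with 500 pg/mL TGF-beta after compound addition. %Activity was normalised to no-cell wells (complete cell-killing) and DMSO (no toxicity), and curves were fitted and classified.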
ATXN2 expr inh = inhibitors of ATXN2 expression. HEK-293 ATXN2-luciferase reporter, luminescence, 24 h. Potency, µM (highest dose often 57 µM), inactives show at the top dose activity change, negative = inhibition, actives largely listed as inhibitors. actives 0.72% (n = 360,000). AID 1745845; also: % is scaled to controls: 0 for no effect and ±100 for the full control effect; nearly all actives have a fitted effect of over 55% in size
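qHTS (up to 57 uM final) was run with 24 h compound exposure of reporter cells at 37 °C. Each well was multiplexed: SteadyGlo luminescence measured ATXN2-luciferase expression after a fluorogenic Gly-Phe-AFC viability readout (25 uM final).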
ATXN viability = reduces viability in counter-screen for ATXN expression inhibitors. S2 cells (HEK-293 line with an ATXN2-luciferase reporter) viability, CellTiter-Fluor protease fluorescence, 24 h. Potency, µM (series often up to 56.7 µM), actives largely listed as cytotoxic. actives 0.49% (n = 400,000). AID 651635; also: nearly all actives have a fitted effect of over 40% in size
* = called active by the depositor; i = inactive; ? = inconclusive; nt = no result shown; ! = not active in a repeat. Calls follow the shape of the dose curve; as a rule, active = well fitted curve in the direction sought with a large enough effect; inconclusive = small, poorly fitted or top-dose-only effect, or another doubt; inactive = no such curve, though single readings can be large; an effect the other way counts as inactive or inconclusive. Potency is read from the fitted curve at half-maximal effect.

SMILES	TDP1 cell noCPT	TGFb SMAD3 inh	TDP1 cell CPT	HepG2 viability	ATXN2 expr inh	ATXN viability
Cc1nc(C(=O)N2CCCC(N3CCN(c4ccc(F)cc4)CC3)C2)cs1 (centres undefined)	15µM*	2%	21µM*	-4%	nt	i
CCCCn1c(=O)[nH]c(=O)c2c1nc(-c1ccccc1F)n2Cc1ccccc1OC	?	?	23µM*	8%	-32%	i
Cc1ccc(C(C(=O)NCC2CCCO2)N(C(=O)c2snc(C(N)=O)c2N)c2ccccc2F)o1 (centres undefined)	?	14%	?	-5%	-9%	nt
CCCC/C(O)=C1\C(=O)CCCC1=NCCc1c(C)[nH]c2ccccc12	-63%	-11%	?	-13%	-8%	i
CC(=O)N1CCc2c(sc3c2c(=O)n(Cc2ccccc2)c(=O)n3Cc2ccc(C)cc2)C1	19%	?	-6%	-9%	0%	i
O=C(c1cc2ccccc2o1)N(Cc1nnc(-c2ccccc2Cl)o1)C1CC1	?	3%	-20%	0%	24%	i
O=C(c1ccc(Cl)c(S(=O)(=O)N2CCOCC2)c1)N(Cc1nnc(-c2ccccc2Cl)o1)C1CC1	15µM*	-25%	21µM*	-38%	-2%	?
COc1ccc([C@@H]2Sc3ccccc3N(CCN(C)C)C(=O)[C@@H]2OC(C)=O)cc1	27µM*!	8%	?	-6%	-6%	i
O=C(Cn1c(-c2cscn2)nc2ccccc21)Nc1ccccc1F	?	1%	7.9µM*	7%	3%	?
CC(/C=C/c1ccccc1)=N/NC(=O)c1nc2nc(C)cc(C)n2n1	?	-2%	-7%	16%	nt	?
Cn1nccc1C(=O)NC1CCN(Cc2ccccc2)CC1	1%	1%	14%	-1%	4%	i
COc1ccc(N2CCN(CCCNC(=O)Cn3c(-c4cccs4)cc4ccccc43)CC2)cc1	23µM*	?	18µM*	-67%	-11%	?
COc1ccc(/C=C2\SC(=S)N(CCC(=O)Nc3ccc(O)cc3)C2=O)cc1	-4%	0%	-1%	3%	5%	i
CCCN(CC(=O)Nc1ccccc1C)C(=O)CCCc1c[nH]c2ccccc12	?	4%	-9%	-15%	20%	i
COc1cc(C(=O)O[C@H]2C/C(C)=C/CC[C@@]3(C)O[C@@H]3[C@H](O)[C@@H]2C(C)C)cc(OC)c1OC	23µM*	-21%	16µM*	-28%	0%	i
COc1ccc(N2C[C@H](CSC)[C@@H](CC(=O)Nc3ccc(Br)cc3)C2=O)cc1	21µM*	-28%	?	-56%	-14%	?
Cc1onc(-c2ccccc2)c1C(=O)NCCSCc1ccco1	?	23%	-15%	0%	-1%	i
CCOc1cc(/C=C(/C#N)c2nc3ccccc3[nH]2)ccc1OCc1ccc(C(=O)O)o1	?	12%	-23%	5%	3%	i
COc1ccc(Br)cc1C(=O)Nc1ccccc1N1CCN(C(=O)c2ccccc2)CC1	16µM*	-27%	?	-1%	?	i
Cc1ccc(-c2cn3c(n2)sc2cc(C(=O)NC(C)C45CC6CC(CC(C6)C4)C5)ccc23)cc1 (centres undefined)	-21%	8%	-15%	9%	nt	nt
Cc1ccc(C(C)n2cc(C(=O)NCc3ccccn3)nn2)cc1 (centres undefined)	22%	3%	-2%	0%	1%	i
Cc1ccc(C(=O)CCNc2ccccc2)o1	8.2µM*	?	?	-26%	41%	i
CN(C)c1ccc(-c2nc3ccccn3c2/N=C/c2ccc(Br)cc2)cc1	?	-2%	?	-55%	?	i
COC(=O)c1ccc(NC(=O)C(=O)NCC(c2cccnc2)N2CCc3ccccc32)cc1 (centres undefined)	16µM*	?	15µM*	-14%	nt	nt
CCc1ccc(-c2nc(CS(=O)CC(=O)NCCCN3CCC(C)CC3)c(C)o2)cc1 (centres undefined)	?	-3%	?	-25%	0%	i
SMILES	TDP1 cell noCPT	TGFb SMAD3 inh	TDP1 cell CPT	HepG2 viability	ATXN2 expr inh	ATXN viability
COc1ccccc1-c1nnc(NC(=O)c2ccc(S(=O)(=O)N3CCOCC3)cc2)o1	?	-1%	?	-30%	?	i
COc1ccc(CN(C(=O)c2snc(C(N)=O)c2N)C(C(=O)NC2CCCC2)c2ccc(OC)c(OC)c2)cc1 (centres undefined)	?	8%	?	-1%	5%	i
COc1cccc(Cn2cnc3c(cnn3C(C)(C)C)c2=O)c1	nt	-8%	nt	-25%	nt	nt
COc1cccc(-n2c(=O)c3sc4ccccc4c3n(CC(=O)Nc3ccccc3OC)c2=O)c1	15µM*	?	9.2µM*	-18%	12%	?
Cc1cc(Br)ccc1OCC(=O)NNC(=O)c1cnccn1	21µM*	?	?	-15%	nt	i
CCOC(=O)C1(C)CCN1C(=O)c1ccc(C(C)(C)C)cc1 (centres undefined)	21µM*	-6%	16µM*	0%	11%	i
C[C@H]1CCCCO[C@@H](CN(C)S(=O)(=O)c2ccc(F)cc2)[C@@H](C)CN([C@@H](C)CO)C(=O)c2cc(NC(=O)Nc3ccc4c(c3)OCO4)ccc2O1	9.2µM*	1%	18µM*	-8%	-7%	i
N#Cc1nc(Nc2cc(F)cc(F)c2)c2ncn(CC(F)F)c2n1	nt	-8%	nt	-28%	-16%	?
O=C1NC[C@@H](c2ccccc2)OC(=O)[C@@H](Cc2ccc(F)cc2)CC/C=C/C[C@@H]1CC(=O)N(CCO)Cc1ccccc1	15µM*	?	16µM*	nt	-27%	?
COC(=O)Cc1sc(-c2ccccn2)nc1-c1ccccc1	16µM*	-13%	?	3%	nt	i
CC(=O)c1sc(NCCOc2ccc(C)cc2)nc1C	15µM*	-6%	?	-26%	nt	i
COc1ccc(-c2cc(C(=O)N3CCN(C(c4ccccc4)c4ccccc4)CC3)no2)cc1	?	-19%	23µM*	-31%	4%	i
CCN(CC)C(=O)c1c(NC(=O)c2ccccc2F)sc2c1CCC(C(C)(C)C)C2 (centres undefined)	?	0%	23µM*	-24%	-19%	?
